According to PubChem BioAssay (NCATS):
Where “and” joins values, the source holds several entries; their conditions need not be identical. Identical values can stand only once. Records with an inconclusive call do not appear. Unmarked numbers belong to inactive results. Calls of active or inactive are those of the source. Calls come from the whole dose curve; as a rule, active = well fitted curve in the direction sought with a large enough effect; inconclusive = small, poorly fitted or top-dose-only effect, or another doubt; inactive = no such curve, though single readings can be large or run the other way.

experiment: qHTS Assay for Identifying Gametocytocidal Compounds (AID 743244);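 for max response: actives lower the fluorescent signal which means gametocytes are killed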; details: P. falciparum 3D7 stage III-V gametocytes, alamarBlue, 72 h; max response: stronger effect = lower value
Excerpt: Malaria cases and deaths have dropped 50% in 29 countries since 2000 due to the combined effects of long-lasting insecticidal bednets, indoor residual spraying, and artemisinin-based combination therapies (ACTs). This success has raised hopes for malaria eradication and consequently stimulated interest in developing new reagents that block gametocyte transmission such as novel and safe gametocytocidal drugs. However, previous drug development efforts have focused primarily on the asexual parasites that cause symptoms, but not malaria transmission. Consequently, patients can remain infectious for weeks after the clearance of asexual parasites and clinical symptoms. To be transmitted from person to person via a mosquito, the parasites must switch from asexual to sexual development and produce male and female gametocytes. Malaria gametocytes consist of five stages (I, II, III, IV and V). The late stage gametocytes (III, IV and V) are difficult to be cultured in vitro and the long lifespan of mature gametocytes allows them being transmitted from host to mosquitoes unless they are completely eliminated by gametocytocidal agents. To identify gametocytocidal compounds which are capable of killing late stage P. falciparum gametocytes, a high throughput gametocyte viability assay was employed. This assay uses oxidoreduction indicator, alamarBlue, as a general measure of metabolic activity of gametocytes. Within live cells, the nonfluorescent resazurin is reduced to resorufin, a bright red fluorescence dye. Fluorescence decreases upon treatment of gametocytocidal compounds. P. falciparum gametocyte (3D7 strain) was used in this study.
The 1536-well gametocycidal viability assay was based on the previous method of Tanaka et al. Stage III-V gametocytes were tested against three compound libraries, including 4265 compounds from NCGC pharmaceutical collection, 400 from Malaria Box library, and 550 from an internal collection of kinase inhibitors. Briefly, 2.5 ul/well incomplete medium was dispensed into each well of 1,536-well plates using the Multidrop Combi followed by 23 nl compound transferring using the NX-TR Pintool (WAKO Scientific Solutions, San Diego, CA). Then, 2.5 ul/well of gametocytes was dispensed with a seeding density of 20,000 cells/well using the Multidrop Combi. The assay plates were incubated for 72 h at 37C with 5% CO2. After addition of 5 ul/well of 2X AlamarBlue dye (Life Technologies, cat. no. DAL1100), the plates were incubated for 24 h at 37C with 5% CO2 and then were read in a fluorescence detection mode (Ex = 525 nm, Em = 598 nm) on a ViewLux plate reader (PerkinElmer).
% is set by controls: 0 for no effect and ±100 for the full control effect; potency is the fitted concentration of half-maximal effect.

| SMILES | max response | Potency |
| --- | --- | --- |
| Oc1ccc(C2CNCCc3c2cc(O)c(O)c3Cl)cc1 (stereo not given) | 2.69% and -7.1% | – |
| CCCCNc1cc(C(=O)O)cc(S(N)(=O)=O)c1Oc1ccccc1 | -3.91% and 1.19% | – |
| COc1c(Cl)cc2c([nH]c3cnccc32)c1NC(=O)c1cccnc1C | 20.9% | – |
| Cc1c(C)c2c(c(C)c1O)CCC(C)(COc1ccc(CC3SC(=O)NC3=O)cc1)O2 (stereo not given) | 13.5% and 17.4% | – |
| CC1(C)Cc2c(-c3ccccc3)c(-c3ccc(Cl)cc3)c(CC(=O)O)n2C1 | 1.94% | – |
| C/C(=C\C(=O)Nc1ccccc1C(=O)O)c1ccc2ccccc2c1 | 90.9% | – |
| CCOc1cc(C=C2C(=O)N(c3ccccc3)N=C2C)cc(Cl)c1OCC(=O)OC | 28.7% | – |
| CO[C@@H]1[C@H](N(C)C(=O)c2ccccc2)C[C@H]2O[C@]1(C)n1c3ccccc3c3c4c(c5c6ccccc6n2c5c31)C(=O)NC4 | – | 5.9 µM (active) |
| CCC(C)N(C)C(=O)c1cc2ccccc2c(-c2ccccc2Cl)n1 (stereo not given) | 24.9% | – |
| CNCc1ccc(-c2[nH]c3cc(F)cc4c3c2CCNC4=O)cc1 | – | 29.6 µM (active) |
| O=C(O)c1ccc(-c2c[nH]c3ccc(-c4ccccc4)cc23)cc1C1CCCC1 | 15.6% | – |
| CC(C)OC(=O)C1=CN(C(=O)c2ccc(F)c(F)c2)CC(C)(C)c2c1[nH]c1ccccc21 | 18.7% | – |
| CCn1c(-c2nonc2N)nc2c(C#CC(C)(C)O)ncc(OC[C@H]3CCCNC3)c21 | – | 23.5 µM (active) |
| CCCCCCCc1ccc(CCc2cccc(O)c2C(=O)O)cc1 | 25.6% | – |
| CS(=O)(=O)c1ccc(C(=O)Nc2ccc(Cl)c(-c3ccccn3)c2)c(Cl)c1 | 15% | – |
| COc1cc(Nc2ncc3c(n2)-c2ccc(Cl)cc2C(c2c(F)cccc2OC)=NC3)ccc1C(=O)O | -8.12% | – |
| CC(C)C[C@H](NC(=O)[C@@H](O)[C@H](N)Cc1ccccc1)C(=O)O | -20.9% and 9.59% | – |
| O=C(c1cc(Cc2n[nH]c(=O)c3ccccc23)ccc1F)N1CCN(C(=O)C2CC2)CC1 | 10.8% | – |
| CC(=O)NC(C)c1ccc(Oc2ccc(OC(C)C)cc2)cc1 (stereo not given) | -4.97% | – |
| COc1ccc(-c2oc3cc(OC)ccc3c2C(=O)c2ccc(C#N)cc2)cc1 | 8.18% | – |

| SMILES | max response | Potency |
| --- | --- | --- |
| CCOC(=O)N[C@@H]1CC[C@@H]2[C@@H](C1)C[C@H]1C(=O)O[C@H](C)[C@H]1[C@@H]2C=Cc1ccc(-c2cccc(F)c2)cn1 | -4.74% | – |
| COc1ccc(COc2cc3oc(=O)c4cc(C(C)O)ccc4c3cc2OC)cc1 (stereo not given) | 29.9% | – |
| NS(=O)(=O)c1cc2c(cc1Cl)NC=NS2(=O)=O | -0.751% and 21.2% | – |
| O=C1[C@H](Cc2ccc(O)cc2)N2C(=O)CCN(C(=O)NCc3ccccc3)[C@H]2CN1Cc1cccc2ccccc12 | -13% | – |
| COCCNCCCn1c(C(=O)CF)c(-c2ccc(C)cc2)c2c(N)ncnc21 | -16.2% | – |
| CCCn1c(=O)c2[nH]c(C34CC5CC3C[C@@H](C5)C4)nc2n(CCC)c1=O | 25.8% | – |
| CN([C@@H](Cc1ccc(OS(=O)(=O)c2cccc3cnccc23)cc1)C(=O)N1CCN(c2ccccc2)CC1)S(=O)(=O)c1cccc2cnccc12 | – | 18.7 µM (active) |
| Nc1ccc(S(=O)(=O)Nc2ccnn2-c2ccccc2)cc1 | 9.56% and 18.4% | – |
| CCC(C)n1ncn(-c2ccc(N3CCN(c4ccc(OC[C@H]5CO[C@](Cn6cncn6)(c6ccc(Cl)cc6Cl)O5)cc4)CC3)cc2)c1=O (stereo not given in full) | 3.11% | – |
| O=C(O)COCCN1CCN(C(c2ccccc2)c2ccc(Cl)cc2)CC1 (stereo not given) | -12% and 28.9% | – |
| CCCS(=O)(=O)Nc1ccc(F)c(C(=O)c2c[nH]c3ncc(Cl)cc23)c1F | 35.4% | – |
| COc1ccc(CCN2CCN(CCCc3ccccc3)CC2)cc1OC | -5.52% | – |
| Cc1cc(-c2ccc(CC(=O)Nc3ccc(-c4cccnc4)cc3)cc2)ccn1 | 17.3% | – |
| Cc1ccc(-n2nc(C(C)(C)C)cc2NC(=O)Nc2ccc(OCCN3CCOCC3)c3ccccc23)cc1 | – | 12.6 µM (active) |
| Cc1[nH]c(=O)c(C#N)cc1-c1ccc2nccn2c1 | -5.81% and 18.1% | – |
| Cc1cc(-c2nnc3n2CCCCC3)c(C)n1-c1ccc(F)cc1 | – | 18.7 µM (active) |
| Clc1ccc(Nc2nnc(Cc3ccncc3)c3ccccc23)cc1 | -0.822% and -17.1% | – |
| CC(C)c1onc(-c2c(Cl)cccc2Cl)c1COc1ccc(/C=C/c2cccc(C(=O)O)c2)c(Cl)c1 | 14.5% | – |
| CCCS(=O)(=O)Nc1ccc(F)c(C(=O)c2c[nH]c3ncc(-c4ccc(Cl)cc4)cc23)c1F | 14.6% | – |
| Cc1ccnc(NS(=O)(=O)c2ccc(NC(=O)Nc3ccc(S(=O)(=O)Nc4nccc(C)n4)cc3)cc2)n1 | -10.8% | – |
